Laboratory results: PubChem BioAssay (Tox21)
Records with an inconclusive call do not appear. Unmarked numbers belong to inactive results. Active and inactive are the calls of the source. The call rests on the fitted dose curve; in most records, active means well fitted curve in the direction sought with a large enough effect in the repeat runs; inconclusive means weak or mixed curves; inactive means no such curve, though single readings can be large; an effect the other way counts as inactive or inconclusive.

assay: qHTS RealTime-Glo MT Cell Viability Assay in HEK293 cells - 40 hour (AID 1224874); conditions: RealTime-Glo luminescence; max response: active compounds read low; further: nearly all actives have a fitted effect of over 50% in size
Outline: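 Tox21 screen in HEK293 using RealTime-Glo MT chemistry, with cells and reagent co-dispensed. Luminescence proportional to viable cell number was captured at intervals during 40 h compound exposure at 37 C.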
On the % scale 0 is the no-effect control and ±100 the full control effect; potency means the concentration at half of the fitted maximal effect.

| SMILES | max response [%] | Potency |
| --- | --- | --- |
| CC(=O)N[C@@H](Cc1ccc(O)cc1)C(=O)O | 8.17 |  |
| Cc1ccc(Nc2c(F)cccc2Cl)c(CC(=O)O)c1 | 5.05 |  |
| C=Cc1ccc(OC(C)=O)cc1 | 18.3 |  |
| CCCOC(=O)c1c(Cl)c(Cl)c(Cl)c(Cl)c1C(=O)OCCC | 3.32 |  |
| Nc1ccc(N=Nc2ccc(N)cc2)cc1 | -7.32 |  |
| CC1=C2[C@@H]([C@H](C)CC[C@H]2/C=C(\C)C(=O)O)[C@H](O)C1 | -2.63 |  |
| O=C1CC[C@@H](C(=O)O)N1 | 0.932 |  |
| C=CC(=O)O | -0.787 |  |
| COc1cc(NC(C)CCCN)c2ncccc2c1 (stereo not drawn) | -12.5 |  |
| O=C(O)/C=C/c1ccc(O)c(O)c1 | -2.68 |  |
| COc1cc(NS(=O)(=O)c2ccc(N)cc2)nc(C)n1 | 9.67 |  |
| CC(=O)NCCO | 8.1 |  |
| CN(C)CC/C=C1\c2ccccc2Sc2ccc(Cl)cc21 |  | 23.9 µM (active) |
| COc1cc(OC)c2ccc(=O)oc2c1 | -23.1 |  |
| CCCCCc1ccco1 | 4.73 |  |
| Nc1nc(-c2ccc([N+](=O)[O-])cc2)cs1 | -14.1 |  |
| O=C(Oc1ccccc1)c1ccc2ccccc2c1O | -20.6 |  |
| CC(C(=O)O)c1ccc(C(=O)c2cccs2)cc1 (stereo not drawn) | 0.273 |  |
| CCCCCCC(CO)CCCC (stereo not drawn) | 4.35 |  |

assay: A CellTox Green Cytotoxicity Assay to monitor cytotoxicity in HEK293 cells - 24 hour (AID 1224875); conditions: CellTox Green fluorescence; series mostly up to 76.8 µM; activity change: at the top concentration; further: nearly all actives have a fitted effect of over 45% in size
Outline: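 Seeding of HEK293 cells together with cytotoxicity dye preceded a 5 h incubation at 37 C/5% CO2. Test compounds in DMSO were then added and fluorescence monitored across 40 h.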

| SMILES | activity change | Potency |
| --- | --- | --- |
| O=C1OC[C@H](Cc2cccc(O)c2)[C@H]1Cc1cccc(O)c1 | -0.858% [at 35.3 µM, active compounds read high] |  |
| O=C(O)CCCc1c[nH]c2ccccc12 | -4.33% |  |
| CC[C@@H](CO)NCCN[C@@H](CC)CO | -9.17% [at 35.3 µM, active compounds read high] |  |
| CC(C)(C)C(O)/C=C/c1ccc2c(c1)OCO2 (stereo not drawn) | 8.07% [at 35.3 µM, active compounds read high] |  |
| CCO[Si](C)(CCCOCC1CO1)OCC (stereo not drawn) | -5.12% |  |
| Nc1c(Cl)cc(Cl)cc1[N+](=O)[O-] | 5.79% |  |
| COc1ccc(-c2cc(C(F)F)nn2-c2ccc(S(N)(=O)=O)cc2)cc1F | -5.58% [at 35.3 µM, active compounds read high] |  |
| COC(=O)Nc1nc2ccc(C(=O)C3CC3)cc2[nH]1 | -0.134% [at 35.3 µM, active compounds read high] |  |
| CCCCCCCC/C=C/C(=O)O | 7.39% [at 35.3 µM, active compounds read high] |  |
| CC(=O)N[C@@H](Cc1ccc(O)cc1)C(=O)O | -4.21% [at 35.3 µM, active compounds read high] |  |
| C=Cc1ccc(OC(C)=O)cc1 | 22.3% |  |
| CCCOC(=O)c1c(Cl)c(Cl)c(Cl)c(Cl)c1C(=O)OCCC | 22.2% |  |
| CC1=C2[C@@H]([C@H](C)CC[C@H]2/C=C(\C)C(=O)O)[C@H](O)C1 | 0.911% |  |
| CNCc1ccc(NC(=O)c2c[nH]c3c2C(=O)CCC3)cc1 | -15.5% |  |
| CCCc1nc2c(C)cc(-c3nc4ccccc4n3C)cc2n1Cc1ccc(-c2ccccc2C(=O)O)cc1 | -4.62% [at 35.3 µM, active compounds read high] |  |
| C=CC(=O)O | -2.79% [at 35.3 µM, active compounds read high] |  |
| COc1cc(NC(C)CCCN)c2ncccc2c1 (stereo not drawn) | -6.95% [at 35.3 µM, active compounds read high] |  |
| O=C(O)/C=C/c1ccc(O)c(O)c1 | -10.8% |  |
| COc1cc(NS(=O)(=O)c2ccc(N)cc2)nc(C)n1 | 3.02% [at 35.3 µM, active compounds read high] |  |
| CC(=O)NCCO | -2.29% |  |
| CN(C)CC/C=C1\c2ccccc2Sc2ccc(Cl)cc21 |  | 26.8 µM (active) |
| COc1cc(OC)c2ccc(=O)oc2c1 | 1.02% |  |
| CCCCCc1ccco1 | 5.95% [at 35.3 µM, active compounds read high] |  |
| Nc1nc(-c2ccc([N+](=O)[O-])cc2)cs1 | -6.78% |  |
| O=C(C(=O)c1ccco1)c1ccco1 | 18.6% |  |
| O=C(Oc1ccccc1)c1ccc2ccccc2c1O | 0.202% |  |
| CC(C(=O)O)c1ccc(C(=O)c2cccs2)cc1 (stereo not drawn) | 1.81% [at 35.3 µM, active compounds read high] |  |
| O=C(CCS)OCC(COC(=O)CCS)(COC(=O)CCS)COC(=O)CCS | 3.61% |  |
| CCCCCCC(CO)CCCC (stereo not drawn) | -1.44% |  |
